Assay results published in PubChem BioAssay.
Active and inactive are the calls of the source.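 How the source made its calls: active means inhibition at or above 50% relative to wild type and mutant plate controls; inactive means inhibition below 50%.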

Assay: loss of swimming-algae plug formation – whole organism, Chlamydomonas reinhardtii, WT vs cilia-less mutant, absorbance, 96-well, primary screen (AID 463189);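 further: 0% = wild type cc124 cells in DMSO and 100% = ciliumless bld1 mutant cells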
Details: Chlamydomonas reinhardtii gravitaxis, OD600 absorbance, 2 days; at 10 µM; hits give high values
For NCCNC(=O)c1ccc(Cl)cc1, the inhibition was 5.46% (inactive). For CC(=O)/C(C)=N/O, the inhibition was 1.74% (inactive). In the case of CCCCS(=N)(=O)CCC(N)C(=O)O (stereo not drawn), the inhibition is reported as -0.023% (inactive). With Nc1nc2[nH]c(=O)cnc2c(=O)[nH]1 the inhibition was 5.48% (inactive). In the case of N#CC(Cc1ccc(O)c(O)c1)C(=O)N1CCc2ccccc21 (stereo not drawn), the inhibition is reported as 0.886% (inactive). For CN(C)c1cc2c(Nc3ccc4c(cnn4Cc4ccccc4)c3)ncnc2cn1, the inhibition was 2.93% (inactive). In the case of Cc1ccc(OCC(O)C(C)NC(C)C)c2c1CCC2 (stereo not drawn), the inhibition is reported as -3.42% (inactive). In the case of Cc1ccc(/C(=C\CN2CCCC2)c2ccccn2)cc1, the inhibition is reported as 11.6% (inactive). With CN1CCc2c(cc(O)c(O)c2Cl)C(c2cccc(Cl)c2)C1 (stereo not drawn) the inhibition was -5.57% (inactive). For NC[C@H](O)c1ccc(O)c(O)c1, the inhibition was 6.74% (inactive). With CC1C(=O)N(C)C(=O)c2nc[nH]c21 (stereo not drawn) the inhibition was 7.36% (inactive). In the case of Brc1ccc([C@H]2CN3CCSC3=N2)cc1, the inhibition is reported as 123% (active). For CN(C)CCC(c1ccccc1)c1ccccn1 (stereo not drawn), the inhibition was 7.99% (inactive). In the case of [Li+], the inhibition is reported as -0.162% (inactive). In the case of O=C(O)C1CCCN(CCC=C(c2ccccc2)c2ccccc2)C1 (stereo not drawn), the inhibition is reported as 11.4% (inactive). With CC(=O)O[C@]1(C(C)=O)CC[C@H]2[C@@H]3C=C(Cl)C4=CC(=O)[C@@H]5C[C@@H]5[C@]4(C)[C@H]3CC[C@@]21C the inhibition was 6.43% (inactive). For CCCCCCCCCC[Si](C)(C)CCC(=O)NC(Cc1ccc(C)cc1)c1ccccc1 (stereo not drawn), the inhibition was 1.73% (inactive). For COc1cccc2c1[C@@H]1CN(CCCCn3c(=O)[nH]c4c(sc5ncc(-c6ccccc6)nc54)c3=O)C[C@@H]1CO2, the inhibition was 4.24% (inactive).
